Measured values published in PubChem BioAssay.
Calls of active or inactive are those of the source. Unless noted, the rule behind the calls is not given here.

Experiments:
[1] = resazurin metabolic signal in HepG2 cells – cell-based, resazurin fluorescence, 24 h, PK04 Diversity Set, profiling panel (AID 1172); conditions: HepG2 viability, higher = more signal
[2] = budding yeast growth changes without added modifier – OD600, strain BY4716, 24 h, basal condition, primary screen (AID 1173); conditions: S. cerevisiae BY4716 growth, OD600, 24 h; higher = more signal, called active from +8 up or from −8 down
[3] = viability profiling in MM1S myeloma cells – cell-based, resazurin fluorescence, basal, 24 h, PK04 Diversity Set, profiling panel (AID 1174); conditions: higher = more signal, called active from +8 up or from −8 down;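 note: MM1S multiple myeloma cell line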
[4] = biological target: Dihydroorotate dehydrogenase (quinone), mitochondrial (Plasmodium falciparum (isolate 3D7)) (UniProt Q08210); assay: inhibition of P. falciparum DHODH – biochemical, C-terminal His tag, absorbance 600 nm, primary screen (AID 1175); conditions: PfDHODH enzyme, DCIP absorbance 600 nm; higher = more signal, called active from +8 up or from −8 down;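 note: recombinant parasite enzyme with a five histidine tag at its C terminus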
[5] = inhibition of PAO1 biofilm formation – strain PAO1, LB-PBS medium, absorbance 600 nm, primary screen (AID 1176); conditions: P. aeruginosa PAO1 growth/biofilm, A600, 12 h; higher = more signal
[6] = growth modulation of vineyard yeast isolate – strain RM11-1a, OD600, basal, 24 h, primary screen (AID 1177);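 note: cultures grown under basal conditions with no added stressor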; conditions: S. cerevisiae RM11-1a growth, OD600, 24 h; higher = more signal, called active from +8 up or from −8 down
[7] = growth of efflux-deficient E. coli DRC39 – strain DRC39, OD650, 24 h, E. coli filamentation inducers, primary screen (AID 1178);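 note: growth measured as culture turbidity by optical density at 650 nm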; conditions: E. coli DRC39 acrAB, higher = more signal, called active from +8 up or from −8 down
[8] = growth of efflux-deficient E. coli DRC39 – strain DRC39, OD650, 48 h, E. coli filamentation inducers, primary screen (AID 1179);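 note: screen aims at cell division blockers that make cells filament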; conditions: E. coli DRC39 delta-acrAB growth, higher = more signal, called active from +8 up or from −8 down
[9] = viability profiling in RPMI8226 myeloma cells – cell-based, resazurin fluorescence, basal, 24 h, PK04 Diversity Set, profiling panel (AID 1180); conditions: higher = more signal;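 note: RPMI8826 multiple myeloma cell line at 5000 cells per well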
[10] = biological target: E3 ubiquitin-protein ligase XIAP (Homo sapiens) (UniProt P98170); assay: small molecules binding XIAP protein – biophysical, small-molecule microarray, fluorescence 635 nm, primary screen (AID 1181); conditions: higher = more signal;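 note: score merges 667 nm emission and signal to noise over triplicate slides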
[11] = tested on: XIP peptide (Xip251-270) binding; assay: XIP fragment 251-270 binding compounds – biochemical, small-molecule microarray, fluorescence 635/667 nm, 0.1 µg/mL protein, primary screen (AID 1182); conditions: fluorescent protein binding, 635 nm, higher = more signal, called active from +8 up or from −8 down
[12] = tested on: XIP peptide (Xip251-270); assay: compounds binding XIP fragment 251-270 – biochemical, small-molecule microarray, fluorescence 635/667 nm, 0.5 µg/mL protein, primary screen (AID 1183); conditions: fluorescence 635 nm, higher = more signal
[13] = blood-stage malaria parasite viability loss – strain 3D7, DAPI fluorescence, 100 nL, primary screen (AID 1184);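 note: parasites grown inside human red blood cells in medium with human serum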; conditions: P. falciparum 3D7 growth, 3 d, higher = more signal
[14] = biological target: Homeobox protein Hox-A13 (Mus musculus) (UniProt Q62424); assay: disruptors of Hoxa13 oligonucleotide interaction – biochemical, fluorescence polarization, labeled oligonucleotide, primary screen (AID 1185); conditions: Hoxa13:DNA binding, 15 min, higher = more signal, called active from +8 up or from −8 down
[15] = blockers of DNA damage checkpoint Chk1 activation – imaging, HeLa, hydroxyurea, phospho-Chk1 antibody, percent positive cells, primary screen (AID 1186); conditions: hydroxyurea-induced phospho-Chk1 immunofluorescence imaging, higher = more signal
[16] = blockers of DNA damage checkpoint Chk1 activation – imaging, HeLa, hydroxyurea, phospho-Chk1 nuclear intensity, primary screen (AID 1187); conditions: hydroxyurea-induced phospho-Chk1 immunofluorescence imaging, higher = more signal

Sequence of Homeobox protein Hox-A13 (Mus musculus) (Q62424 whole entry, looked up): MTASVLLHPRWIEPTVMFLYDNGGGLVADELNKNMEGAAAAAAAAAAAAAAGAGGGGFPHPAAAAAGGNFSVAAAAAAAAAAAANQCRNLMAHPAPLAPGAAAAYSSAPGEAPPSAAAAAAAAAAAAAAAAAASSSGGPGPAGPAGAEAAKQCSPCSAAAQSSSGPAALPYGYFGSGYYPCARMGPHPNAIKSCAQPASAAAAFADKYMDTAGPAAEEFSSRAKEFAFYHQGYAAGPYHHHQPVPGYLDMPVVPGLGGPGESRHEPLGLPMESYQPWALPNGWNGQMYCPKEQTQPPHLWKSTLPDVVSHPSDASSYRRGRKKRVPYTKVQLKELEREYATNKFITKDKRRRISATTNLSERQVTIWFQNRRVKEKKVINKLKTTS
Sequence of E3 ubiquitin-protein ligase XIAP (Homo sapiens) (P98170 whole entry, looked up, the tested form may be a part): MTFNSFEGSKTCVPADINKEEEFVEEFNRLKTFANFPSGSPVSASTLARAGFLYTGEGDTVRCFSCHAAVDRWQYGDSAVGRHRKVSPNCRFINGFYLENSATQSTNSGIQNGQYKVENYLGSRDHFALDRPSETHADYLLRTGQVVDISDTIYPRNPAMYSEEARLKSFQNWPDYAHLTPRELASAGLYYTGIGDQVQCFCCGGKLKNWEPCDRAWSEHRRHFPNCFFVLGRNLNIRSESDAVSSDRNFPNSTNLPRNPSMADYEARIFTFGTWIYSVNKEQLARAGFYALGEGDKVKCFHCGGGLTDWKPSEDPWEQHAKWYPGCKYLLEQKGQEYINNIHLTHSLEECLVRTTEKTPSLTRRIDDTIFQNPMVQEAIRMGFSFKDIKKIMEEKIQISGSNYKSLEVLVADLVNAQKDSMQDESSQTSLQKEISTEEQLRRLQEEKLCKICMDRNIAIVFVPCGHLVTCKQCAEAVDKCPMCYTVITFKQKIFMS
Sequence of Dihydroorotate dehydrogenase (quinone), mitochondrial (Plasmodium falciparum (isolate 3D7)) (Q08210 whole entry, looked up): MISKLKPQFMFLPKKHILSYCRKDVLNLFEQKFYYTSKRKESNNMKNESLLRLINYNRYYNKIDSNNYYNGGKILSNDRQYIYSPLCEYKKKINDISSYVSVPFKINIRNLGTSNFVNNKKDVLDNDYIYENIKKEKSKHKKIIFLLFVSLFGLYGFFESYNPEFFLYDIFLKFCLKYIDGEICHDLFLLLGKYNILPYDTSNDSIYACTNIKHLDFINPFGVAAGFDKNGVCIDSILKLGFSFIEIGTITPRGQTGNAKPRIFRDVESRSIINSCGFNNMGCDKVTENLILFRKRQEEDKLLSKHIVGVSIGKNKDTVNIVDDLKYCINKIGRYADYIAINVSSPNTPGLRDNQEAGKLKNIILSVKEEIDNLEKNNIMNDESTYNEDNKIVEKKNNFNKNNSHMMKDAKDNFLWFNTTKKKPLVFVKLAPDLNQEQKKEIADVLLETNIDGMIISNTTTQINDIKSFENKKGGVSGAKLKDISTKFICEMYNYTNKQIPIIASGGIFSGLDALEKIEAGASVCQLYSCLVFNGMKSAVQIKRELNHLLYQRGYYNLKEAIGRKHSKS

Structure (SMILES)	z-score [1]	z-score [2]	z-score [3]	composite z-score [4]	z-score [5]	z-score [6]	z-score [7]	z-score [8]	z-score [9]	composite z-score [10]	composite z-score [11]	composite z-score [12]	z-score [13]	z-score [14]	z-score [15]	z-score [16]
O=C1O[C@@H](c2ccccc2)[C@@H](c2ccccc2)N2[C@@H](c3ccccc3OCCO)[C@]3(C(=O)Nc4ccccc43)[C@@H](C(=O)O)[C@H]12	-0.0985	-2.46 (inactive)	0.19 (inactive)	-0.487 (inactive)	0.986 (inactive)	0.324 (inactive)	-0.582 (inactive)	-0.76 (inactive)	0.125	0.0755	1.14 (inactive)	0.457	-0.6	-6.35 (inactive)	0.405 (inactive)	0.5 (inactive)
O=C(CS)NCCCCCNC(=O)[C@H]1C[C@H]2C(=O)NCC(=O)N2[C@H]1c1ccc(O)cc1	1.33	-0.208 (inactive)	1.5 (inactive)	-0.522 (inactive)	-0.832 (inactive)	-1.3 (inactive)	0.268 (inactive)	0.0249 (inactive)	1.21	0.0621	-0.344 (inactive)	0.149	0.201	-1.2 (inactive)	-0.831 (inactive)	-0.795 (inactive)
COC(=O)[C@@]1(Cc2ccc(OC)cc2)[C@H]2c3cc(C(=O)N4CCCC4)n(CCCNc4ncc(C(F)(F)F)cc4Cl)c3C[C@H]2CN1C(=O)c1ccccc1	0.808	1.01 (inactive)	-1.12 (inactive)	-0.199 (inactive)	-0.0982 (inactive)	0.398 (inactive)	-0.0379 (inactive)	-0.816 (inactive)	-2.67	0.0986	-0.546 (inactive)	0.736	-1.41	-4.1 (inactive)	0.259 (inactive)	-0.101 (inactive)
[N-]=[N+]=Nc1ccccc1C[C@@]1(C(=O)N2CCCCC2)N=C(c2ccc(OCCCO)cc2)O[C@@H]1c1ccccc1	1.9	-2.84 (inactive)	-0.351 (inactive)	0.496 (inactive)	3.16 (inactive)	0.076 (inactive)	1.38 (inactive)	0.887 (inactive)	-0.0538	-0.236	-0.0034 (inactive)	0.727	-2.19	-5.04 (inactive)	-0.878 (inactive)	-0.654 (inactive)
CCOC(=O)C1=CC[C@@H](c2ccc(C(F)(F)F)cc2)N(S(=O)(=O)c2ccc(C)cc2)[C@H]1c1ccccc1	-0.333	0.062 (inactive)	-2.34 (inactive)	-0.296 (inactive)	-0.0601 (inactive)	-0.258 (inactive)	-0.604 (inactive)	-0.126 (inactive)	-5.04	-0.278	0.544 (inactive)	0.762	-2.02	0.759 (inactive)	0.0487 (inactive)	-0.516 (inactive)
COc1ccc(-c2cc3c(c(Cc4ccccc4)n2)[Si](C(C)C)(C(C)C)OC3)cn1	0.177	-0.652 (inactive)	-0.141 (inactive)	0.653 (inactive)	0.0429 (inactive)	2 (inactive)	0.184 (inactive)	0.0876 (inactive)	0.626	-0.0749	0.684 (inactive)	-0.342	-2.79	-2.5 (inactive)	-0.24 (inactive)	-0.828 (inactive)
CC(=O)Nc1cc(Br)ccc1C(=O)NCc1ccccc1	0.184	-8.91 (active)	-0.292 (inactive)	0.663 (inactive)	-0.131 (inactive)	-0.294 (inactive)	0.0344 (inactive)	-0.785 (inactive)	-0.108	-0.157	0.137 (inactive)	0.201	1.3	-0.77 (inactive)	0.0852 (inactive)	0.516 (inactive)
C=CCNC(=O)[C@@H]1[C@H]2C(=O)O[C@H](c3ccccc3)[C@H](c3ccccc3)N2[C@H](c2ccc(OCCO)cc2)[C@@]12C(=O)N(C(=O)OCCOC)c1ccc(C#CCC(C(=O)OC)C(=O)OC)cc12	-0.185	1.01 (inactive)	0.351 (inactive)	-1.27 (inactive)	2.85 (inactive)	1.61 (inactive)	0.854 (inactive)	-0.033 (inactive)	-1.24	0.284	1.33 (inactive)	0.743	-2.11	-1.17 (inactive)	0.053 (inactive)	0.0115 (inactive)
C=CCOC(=O)[C@H]1[C@@H]2C(=O)O[C@@H](c3ccccc3)[C@@H](c3ccccc3)N2[C@@H](c2ccc(OCCOC(=O)[C@H]3C[C@H]4C(=O)N[C@@H](CCCCN(C)C)C(=O)N4[C@H]3c3cccc(OCCO)c3)cc2)[C@]12C(=O)Nc1ccc(I)cc12	-0.0574	0.626 (inactive)	-0.865 (inactive)	1.71 (inactive)	0.808 (inactive)	1.75 (inactive)	-0.548 (inactive)	-1.02 (inactive)	-0.316	0.194	0.718 (inactive)	0.634	-0.355	5.48 (inactive)	-0.187 (inactive)	0.0593 (inactive)
[N-]=[N+]=NCc1ccccc1[C@@H]1OC(c2ccc(OCCCO)cc2)=N[C@]1(CCS(=O)(=O)c1ccccc1)C(=O)N1CCOCC1	-0.0512	-0.26 (inactive)	0.543 (inactive)	-4.67 (inactive)	0.19 (inactive)	0.821 (inactive)	2.84 (inactive)	0.753 (inactive)	1.05	0.0512	1.06 (inactive)	0.712	-2.36	-1.69 (inactive)	-0.535 (inactive)	-0.137 (inactive)
CCCC(=O)N(CCc1c[nH]c2ccccc12)[C@@H]1CC(C(=O)NCCO)=C[C@H](Oc2c(I)cc(CO)cc2OC)[C@H]1O	0.627	-1.22 (inactive)	-0.176 (inactive)	0.0595 (inactive)	0.789 (inactive)	0.152 (inactive)	0.336 (inactive)	0.582 (inactive)	0.114	-0.222	-0.131 (inactive)	0.289	-0.373	-7.89 (inactive)	-1.51 (inactive)	-2.68 (inactive)
CCOc1cc(C(O)C2C=CC3C(=O)N(c4ccccc4)C(=O)C3N2Nc2ccc(C(C)C)cc2)ccc1O (centres undefined)	-1.14	-1.16 (inactive)	-0.988 (inactive)	1.15 (inactive)	0.779 (inactive)	1.68 (inactive)	-0.361 (inactive)	-1.34 (inactive)	-1.3	0.0891	0.429 (inactive)	0.828	-0.85	-4.72 (inactive)	0.415 (inactive)	0.241 (inactive)
COCCCNC(=O)[C@@H]1c2ccccc2C(=O)N(Cc2ccccc2OC)[C@H]1c1ccc(CO)cc1	1.13	-0.993 (inactive)	1.71 (inactive)	0.253 (inactive)	1.23 (inactive)	-0.839 (inactive)	0.342 (inactive)	0.261 (inactive)	1.14	0.0472	0.694 (inactive)	-0.0218	-1.99	-2.85 (inactive)	-0.481 (inactive)	-0.576 (inactive)
O=C(O)[C@H]1C[C@H]2C(=O)N3CCC[C@H]3C(=O)N2[C@H]1c1ccc(O)cc1	0.684	-0.171 (inactive)	1.1 (inactive)	-0.453 (inactive)	0.0778 (inactive)	0.208 (inactive)	0.408 (inactive)	0.715 (inactive)	1.07	0.125	-0.469 (inactive)	-0.0016	0.351	-1.01 (inactive)	0.272 (inactive)	0.267 (inactive)
COCC(=C=CC[C@H](O)c1cccc(OCCO)c1)CCO	0.72	0.161 (inactive)	0.491 (inactive)	-0.326 (inactive)	0.154 (inactive)	0.896 (inactive)	0.128 (inactive)	0.398 (inactive)	0.557	0.0153	1.15 (inactive)	0.433	0.547	-2.29 (inactive)	-0.0132 (inactive)	-0.479 (inactive)
O=C1C2C=CC(C(O)c3c(F)cccc3Cl)N(Nc3ccccc3F)C2C(=O)N1c1ccccc1 (centres undefined)	-0.269	-0.796 (inactive)	-0.819 (inactive)	-0.303 (inactive)	0.447 (inactive)	0.824 (inactive)	-0.0281 (inactive)	0.729 (inactive)	-0.144	-0.0749	0.433 (inactive)	0.811	0.562	-0.377 (inactive)	0.486 (inactive)	0.435 (inactive)
C=CCC(OC(C)=O)[C@@H]1[C@@H](N(Cc2ccc(-c3cccc(C(F)(F)F)c3)o2)C(=O)Cc2ccc(OC)cc2)c2cc(OCCCO)ccc2N1C(=O)c1ccc2ccccc2c1 (some centres undefined)	-0.29	-1.44 (inactive)	0.598 (inactive)	0.165 (inactive)	-0.841 (inactive)	0.0979 (inactive)	0.751 (inactive)	0.489 (inactive)	0.187	0.144	0.397 (inactive)	0.0642	-2.16	-2.43 (inactive)	0.171 (inactive)	0.284 (inactive)
COCCOC(=O)N1C(=O)[C@@]2(c3cc(C#Cc4ccc(OC)cc4)ccc31)[C@H](c1ccc(O)cc1)N1[C@H](c3ccccc3)[C@H](c3ccccc3)OC(=O)[C@H]1[C@@H]2C(=O)Nc1nc2ccccc2s1	-0.719	-0.442 (inactive)	-0.72 (inactive)	-0.455 (inactive)	0.819 (inactive)	0.363 (inactive)	-0.184 (inactive)	-0.0404 (inactive)	-0.61	0.0345	0.691 (inactive)	0.641	-0.0098	-0.183 (inactive)	-0.233 (inactive)	-0.215 (inactive)
COc1cc2c(cc1O)C(c1cccs1)N(Cc1ccc([N+](=O)[O-])o1)CC2 (centres undefined)	-0.302	-2.05 (inactive)	0.278 (inactive)	-4.93 (inactive)	0.723 (inactive)	-1.14 (inactive)	-0.107 (inactive)	1.19 (inactive)	-0.182	-0.102	0.243 (inactive)	0.947	-0.316	-6.24 (inactive)	-0.334 (inactive)	-0.445 (inactive)
